tim10-1 inh = growth inhibitors of tim10-1 mutant yeast, primary screen, luminescence, uHTS; S. cerevisiae tim10-1 ts strain growth, BacTiter-Glo, 24 h; inhibition, % at 20 µM; actives 2.2% (n = 330,000);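 active means inhibition of at least 40%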;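 further: mutant grown at 25 °C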
NALP3 yeast inh = NALP3 inflammasome inhibitors in reconstituted yeast, primary screen, luminescence, uHTS | inhibition, % at 10 µM | Yeast reconstituted NLRP3/ASC/caspase-1, beta-gal luminescence, 24 h | actives 0.39% (n = 330,000);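 active means inhibition of 50% or more; inactive means inhibition below 50%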
PfHsp90 set2 = growth inhibition of PfHsp90-expressing yeast, primary screen, antimalarial PfHsp90 inhibitor project, S. cerevisiae, BacTiter-Glo luminescence, single point, set 2. inhibition, % at 9.4 µM. AID 504621, 2011. actives 0.32% (n = 310,000). BacTiter-Glo ATP, 48 h; yeast lacking PDR1 and PDR3 efflux regulators;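 active means every replicate shows inhibition above about 80%, whatever the replicate mean, limit read from the data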
TIM10 inh = growth inhibitors of isogenic TIM10 control yeast, primary screen, counter-screen for tim10-1 yeast inhibitor project, luminescence, uHTS | actives 1.4% (n = 330,000) | inhibition, % at 10 µM | S. cerevisiae TIM10 strain growth, BacTiter-Glo luminescence, 24 h | AID 463195, 2010;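 active means inhibition of 40% or more at the single tested concentration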;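 further: wild-type TIM10 isogenic control strain grown at permissive 25 °C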
tim23-1 inh = growth inhibitors of tim23-1 mutant yeast, primary screen, luminescence, uHTS | S. cerevisiae tim23-1 growth, BacTiter-Glo luminescence, 24 h | inhibition, % at 20 µM | actives 1.3% (n = 330,000) | AID 463212, 2010;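 active means growth inhibition of the mutant yeast at or above 50%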;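 further: temperature-sensitive mutant grown at 25 °C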
NALP1 inh = NALP1 inflammasome inhibitors in reconstituted yeast, colorimetric, S. cerevisiae, triplicate retest; S. cerevisiae NALP1/ASC/caspase-1 growth, X-gal OD620, 72 h; inhibition, % at 10 µM; actives 0.61% (n = 280,000); in the data active means inhibition mostly above about 24%, no sharp cut-off; inactive means mostly below about 32%
NALP3 yeast conf = NALP3 inhibitors retested in yeast, confirmation, luminescence, single concentration | AID 435006, 2010 | yeast expressing human NALP3 | shares compounds with NALP3 yeast inh | actives 81% (n = 1,300) | inhibition, % at 10 µM; in the data active means inhibition above about 48%
Casp1 ASC ctr = CASP1-PYCARD signaling inhibition in yeast, confirmatory test, counterassay for NLRP3 inhibitor program, one-dose | shares compounds with NALP3 yeast inh | yeast expressing Caspase-1-ASC, luminescence counter screen | inhibition, % at 10 µM | actives 66% (n = 1,000)
NALP3 yeast rt = NALP3 inhibitors in yeast, repeat test, confirmation, luminescence, single concentration, retest; shares compounds with NALP3 yeast inh; yeast expressing human NALP3, luminescence read-out; inhibition, % at 10 µM; actives 53% (n = 1,000); AID 488794, 2010
tim10-1 conf = growth inhibitors of tim10-1 mutant yeast, confirmation, single concentration, luminescence, S. cerevisiae | shares compounds with tim10-1 inh | S. cerevisiae tim10-1 ts strain growth, BacTiter-Glo, 24 h | inhibition, % at 20 µM | actives 56% (n = 7,400) | AID 463213, 2010;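 active means inhibition of yeast growth at or above a set limit in either of two repeat tests at 20 µM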;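 further: tim10-1 mutant grown at permissive 25 °C to find synthetic lethal compounds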
TIM10 conf = growth inhibitors of wild-type TIM10 yeast, confirmation, counter-screen for tim10-1 synthetic lethality project, single concentration, luminescence, S. cerevisiae; shares compounds with TIM10 inh; S. cerevisiae tim10 strain growth, BacTiter-Glo luminescence, 24 h; inhibition, % at 10 µM; actives 63% (n = 4,600); AID 463215, 2010;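 active means inhibition of yeast growth at or above a set limit in either of two replicates at 10 µM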; further: this counterscreen used the strain with wild-type TIM10
Each line names hits and unclear results; the compound was inactive in the other large screens (follow-up assays come after a bar, where shown). Shown are actives, neighbours in structure and some others; about 4.2% of the full set was active somewhere. Unless noted, no stated cut-off is given here; in the data, active means inhibition above about 50%; inactive means the rest.

O=C(NCCCN1CCOCC1)c1c(O)c2cc(Br)cc(Br)c2[nH]c1=O	tim10-1 inh 51, NALP3 yeast inh 63, TIM10 inh 67 | NALP3 yeast conf 81 | Casp1 ASC ctr inactive | NALP3 yeast rt inactive | tim10-1 conf 47 | TIM10 conf 74
COc1ccc(CN(C)C(=O)Cc2ccc(S(=O)(=O)N3CCOCC3)s2)cc1OC	none (no result: NALP1 inh)
COc1ccc(OCCn2cnc3ccccc32)cc1	none
O=CC1=C(c2ccccc2)Oc2ccccc2O1	NALP3 yeast inh 68, TIM10 inh 78, NALP1 inh 52 | NALP3 yeast conf 64 | Casp1 ASC ctr 75 | NALP3 yeast rt 85 | TIM10 conf 79
CCOC(=O)c1sc(NC(=O)COC(=O)C(CCSC)NC(C)=O)nc1C (stereo not given)	none
O=C(CCNC(=O)c1ccccc1Cl)Nc1ccc(Cl)c(C(F)(F)F)c1	none (no result: PfHsp90 set2)
CC(C)(C)C(=O)/C(=C\c1ccc([N+](=O)[O-])cc1)n1cncn1	NALP3 yeast inh 74, TIM10 inh 61, NALP1 inh 55 (no result: PfHsp90 set2) | NALP3 yeast conf 65 | TIM10 conf inactive
N#Cc1cc2c(nc1SCc1nc3ccccc3[nH]1)CCC2	tim10-1 inh 42, NALP3 yeast inh 66, TIM10 inh 73 (no result: PfHsp90 set2) | NALP3 yeast conf 79 | tim10-1 conf 35 | TIM10 conf 67
N#Cc1nc(COc2ccccc2)oc1N1CCCCCC1	NALP3 yeast inh 52, TIM10 inh 75 | NALP3 yeast conf 71 | Casp1 ASC ctr inactive | NALP3 yeast rt inactive | TIM10 conf inactive
NS(=O)(=O)c1ccc(CNC(=O)c2cccnc2Cl)cc1	none
O=C(Nc1cccc(F)c1)c1ccc2c(c1)OCCO2	NALP3 yeast inh 67, TIM10 inh 41 | NALP3 yeast conf 70 | Casp1 ASC ctr 62 | NALP3 yeast rt 60 | TIM10 conf 53
CN(/N=C/c1cccc(Br)c1)C1=NS(=O)(=O)c2ccccc21	none
CC(C)(C)c1ccc(-c2conc2N)cc1	tim10-1 inh 55, NALP3 yeast inh 59, TIM10 inh 43 | NALP3 yeast conf 69 | Casp1 ASC ctr 66 | NALP3 yeast rt inactive | tim10-1 conf 41 | TIM10 conf 47
Cc1cc(C)c(C#N)c(SCc2nc3ccccc3[nH]2)n1	NALP3 yeast inh 54, TIM10 inh 44 | NALP3 yeast conf inactive | Casp1 ASC ctr inactive | NALP3 yeast rt inactive | TIM10 conf 36
CCOC(=O)c1cc(C(=O)c2cccs2)n2ccc(C(C)=O)cc12	NALP3 yeast inh 54, TIM10 inh 50 | NALP3 yeast conf 51 | Casp1 ASC ctr 52 | NALP3 yeast rt inactive | TIM10 conf 36
CN1C/C(=C/c2ccsc2)C(=O)/C(=C/c2ccsc2)C1	tim10-1 inh 54, NALP3 yeast inh 63, TIM10 inh 49 (no result: NALP1 inh) | NALP3 yeast conf 56 | Casp1 ASC ctr 79 | NALP3 yeast rt 65 | tim10-1 conf 31 | TIM10 conf 33
O=C(CN1C(=O)NC2(CCc3ccccc32)C1=O)c1c[nH]c2ccccc12 (stereo not given)	none (no result: NALP1 inh)
O=C1CN(C(=O)COc2c(F)c(F)cc(F)c2F)c2ccccc2N1	none
COc1ccccc1NC(=O)CSCc1ccc([N+](=O)[O-])cc1	NALP3 yeast inh 65, TIM10 inh 50, NALP1 inh 41 | NALP3 yeast conf 60 | Casp1 ASC ctr 59 | NALP3 yeast rt 51 | TIM10 conf inactive
Cc1ccccc1-c1nc2sc(C)c(C)c2c(=O)o1	none
COc1cc(OC)cc(-c2c(C#Cc3ccsc3)c3cc(-c4cccc5[nH]cc(C=O)c45)ccc3n2C)c1	none (no result: NALP1 inh)
Cc1ccc(NC(=O)COC(=O)c2ccccc2Nc2ccccc2)cc1	none
CN1CCN(C(c2ccccc2)c2ccccc2)CC1	none (no result: NALP1 inh)
CN1C[C@@H]2[C@@H]3C(=O)N(C)C(=O)[C@@H]3[C@](C)(C1=O)N2C(=O)c1ccccc1	none (no result: tim10-1 inh, NALP3 yeast inh, TIM10 inh, tim23-1 inh, NALP1 inh)
COc1ccc(N2CCN(C(=O)Nc3cccc(C(F)(F)F)c3)CC2)cc1	tim10-1 inh 55, TIM10 inh 49 | NALP3 yeast conf inactive | tim10-1 conf 41 | TIM10 conf inactive
CCCc1cc(C(=O)OCC(=O)N2CCN(c3ccc(OC)cc3)CC2)sc1C	none (no result: NALP1 inh)
O=C(CCCOc1ccc(Br)cc1)NNC(=O)c1ccncc1	none (no result: PfHsp90 set2, NALP1 inh)
O=C(/C=C/c1c(F)cccc1Cl)c1ccc(O)cc1	NALP3 yeast inh 91, TIM10 inh 74 | NALP3 yeast conf 87 | Casp1 ASC ctr 58 | NALP3 yeast rt inactive | TIM10 conf 62
Cc1cc(C)cc(C(=O)/C=C2\NC(=O)CS2)c1	NALP3 yeast inh 66, TIM10 inh 50 | NALP3 yeast conf 77 | Casp1 ASC ctr 80 | NALP3 yeast rt 71 | TIM10 conf 34
Cc1cccc(C2=NN(c3ccc(Br)cc3)[C@@H](C(=O)N3CCOC3=O)[C@@H]2c2ccc(Cl)cc2)c1	none (no result: NALP3 yeast inh, NALP1 inh)
Cn1c(=O)c(C(=O)NNC(=O)c2ccc(Br)cc2)c(O)c2ccccc21	NALP3 yeast inh 60, TIM10 inh 64 | NALP3 yeast conf 78 | TIM10 conf 59
O=C(OCC(=O)c1c[nH]c2ccccc12)c1ccc([N+](=O)[O-])s1	tim10-1 inh 40, NALP3 yeast inh 84, PfHsp90 set2 110, TIM10 inh 73 | NALP3 yeast conf 91 | Casp1 ASC ctr 86 | NALP3 yeast rt 92 | tim10-1 conf 53 | TIM10 conf 84
CC/C=C/C(=O)N1CC2(CC(c3cccc(NC(=O)COc4ccc(Cl)cc4)c3)=NO2)C[C@H]1C(N)=O (stereo not given in full)	none (no result: NALP1 inh)
COc1ccc2c(c1OC)C(=O)N1N=C(c3ccc(-c4ccccc4)cc3)CC21 (stereo not given)	none
Cc1ccc2c(c1)sc(=NC(=O)c1cccs1)n2C	NALP3 yeast inh 58, TIM10 inh 59 | NALP3 yeast conf inactive | Casp1 ASC ctr inactive | NALP3 yeast rt inactive | TIM10 conf 60

Screens from PubChem BioAssay.
